{"source": "the supplement of paper PMC9694430", "data": [{"test_system": "LOC_OS01G39600-cb002", "test": "thermal shift delta Tm vs DMSO control; higher = stronger stabilization (binding)", "settings": "12.5 µM; protein concentration 2 µM", "in_short": "(§1)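 Heating from 25°C to 95°C at 0.05°C/s, fluorescence was recorded for 19.5 μl wells of 2 μM E. coli-expressed, purified rice kinase domain in 100 mM potassium phosphate pH 7.5, 150 mM NaCl, 10% glycerol and 5 × SYPRO Orange with compound in DMSO. Boltzmann fits gave melting temperatures for this differential scanning fluorimetry assay. The shift reported is the mean of three replicates against the DMSO-only protein.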", "units": {"thermal shift delta Tm": "°C"}, "values": [{"smiles": "CCn1c(=O)c(-c2ccc(-c3cncs3)cc2Cl)cc2cnc(Nc3ccc(N4CCN(C)CC4)cc3)nc21", "thermal shift delta Tm": -0.49}, {"smiles": "Cc1ccc(CNc2ncnc3ccc(-c4ccc(CO)o4)cc23)o1", "thermal shift delta Tm": 0.85}, {"smiles": "COc1ccc(C(=O)Nc2sc3c(c2C(N)=O)CCCC3)cc1OC", "thermal shift delta Tm": 0.46}, {"smiles": "COc1cc2c(Oc3ccc4[nH]c(C)cc4c3F)ncnc2cc1OCCCN1CCCC1", "note": "[Cediranib (AZD2171)]", "thermal shift delta Tm": 0.22}, {"smiles": "CNC(=O)c1cccc(-c2ccc3c(N4CCOC[C@@H]4C)nc(N4CCOC[C@@H]4C)nc3n2)c1", "note": "[Vistusertib (AZD2014)]", "thermal shift delta Tm": -0.58}, {"smiles": "Cc1ccc(C(=O)Nc2ccc(CN3CCN(C)CC3)c(C(F)(F)F)c2)cc1C#Cc1cnc2[nH]ncc2c1", "note": "[GZD824 Dimesylate]", "thermal shift delta Tm": 22.8}, {"smiles": "Cc1ccccc1-n1c(Cn2nc(-c3cccc(O)c3)c3c(N)ncnc32)nc2cccc(C)c2c1=O", "thermal shift delta Tm": -0.15}, {"smiles": "Cc1nc(Nc2cnn(C3CCNCC3)c2)nc2c1N(C)C(=O)c1cc3ccccc3cc1N2C", "thermal shift delta Tm": -1.52}, {"smiles": "O=C1NCCc2[nH]c(-c3ccncc3)cc21", "thermal shift delta Tm": -0.24}, {"smiles": "Cc1nc2c(-c3cnc(N)nc3)nc(N3CCOCC3)nc2n1C(C)C", "thermal shift delta Tm": 1.29}, {"smiles": "O=C(Nc1nc2cccc(-c3ccc(CN4CCS(=O)(=O)CC4)cc3)n2n1)C1CC1", "note": "[Filgotinib (GLPG0634)]", "thermal shift delta Tm": -0.06}, {"smiles": "Fc1ccc2[nH]ccc2c1-c1nc(N2CCOCC2)c2sc(CN3CCN(CC4CC4)CC3)cc2n1", "thermal shift delta Tm": -0.27}, {"smiles": "CCOC(=O)c1cnc2ccc(-c3cncc(NS(=O)(=O)c4ccccc4)c3)cn12", "thermal shift delta Tm": 0.33}, {"smiles": "CCOc1cn(-c2ccc(F)cc2C)nc1C(=O)Nc1ccc(Oc2ccnc3cc(OC)c(OC)cc23)c(F)c1", "thermal shift delta Tm": 0.58}, {"smiles": "COc1ncc(-c2ccc3nccc(-c4ccnnc4)c3c2)cc1NS(=O)(=O)c1ccc(F)cc1F", "thermal shift delta Tm": 3.65}, {"smiles": "C=CC(=O)Nc1ccc(CN2C(=O)N(c3cc(OC)cc(OC)c3)Cc3cnc(Nc4ccc(N5CCN(C)CC5)cc4)nc32)cc1", "thermal shift delta Tm": -0.73}, {"smiles": "COc1ccc(S(=O)(=O)N(C(C)=O)c2ccccc2/C=C/c2cc[n+]([O-])cc2)cc1", "thermal shift delta Tm": -0.39}, {"smiles": "CNC(=O)c1ccccc1Nc1nc(Nc2ccc(N3CCOCC3)cc2OC)ncc1Cl", "thermal shift delta Tm": -6.71}, {"smiles": "O=C(O)c1ccc2c(c1)nc(Nc1cccc(Cl)c1)c1ccncc12", "note": "[Silmitasertib (CX-4945)]", "thermal shift delta Tm": 6.15}, {"smiles": "N#Cc1ccc2[nH]c(O)c(-c3ccc(CN4CCOCC4)cn3)c2c1", "thermal shift delta Tm": 1.95}, {"smiles": "CN1CCC(COc2cnc(-c3cccc(Cn4nc(-c5cccc(C#N)c5)ccc4=O)c3)nc2)CC1", "thermal shift delta Tm": 0.63}, {"smiles": "C[C@@H]1CN(CC(=O)Nc2ccc3c(c2)Cc2cccc(-c4cc(=O)cc(N5CCOCC5)o4)c2S3)C[C@H](C)O1", "thermal shift delta Tm": -0.34}, {"smiles": "COc1cc(N2CCN(C)CC2)ccc1Nc1nccc(-c2cn(C)c3cnccc23)n1", "thermal shift delta Tm": -0.38}, {"smiles": "COc1ccc(S(=O)(=O)N(CCO)c2ccccc2CN(C)C/C=C/c2ccc(Cl)cc2)cc1", "note": "[KN-93 Phosphate]", "thermal shift delta Tm": -0.38}, {"smiles": "COc1cc2ncnc(Nc3cccc(Cl)c3)c2cc1OC", "note": "[AG-1478 (Tyrphostin AG-1478)]", "thermal shift delta Tm": 1.07}, {"smiles": "C=C[C@@](C)(/C=C/c1ccc(O)cc1)CCC=C(C)C", "note": "[Bakuchiol]", "thermal shift delta Tm": 0.57}, {"smiles": "Cc1nc2ccc(-n3ncc(C(=O)c4cc5ccccc5[nH]4)c3N)cc2[nH]1", "thermal shift delta Tm": 0.82}, {"smiles": "CC(C)NC(=O)C1CCC(n2c(NC(=O)c3ccc(F)cc3)nc3ccc(CN4CCC(C(C)(C)O)CC4)cc32)CC1", "note": "(centres undefined) [Belizatinib (TSR-011)]", "thermal shift delta Tm": 2.02}, {"smiles": "CN(C[C@@H]1COCCO1)S(=O)(=O)Nc1ccc2ccc3ncc(-c4cnn(C)c4)cc3c(=O)c2c1", "thermal shift delta Tm": 2.41}, {"smiles": "Cn1cc(/C=C2\\C(=O)Nc3cccnc32)c2ccccc21", "thermal shift delta Tm": -0.03}, {"smiles": "COc1cc(OC)c(C=C2C(=O)Nc3ccccc32)c(OC)c1", "thermal shift delta Tm": 0.01}, {"smiles": "COc1ccc(/C=C/C(=O)C2(C(=O)/C=C/c3ccc(OC)c(OC)c3)CCCCC2)cc1OC", "thermal shift delta Tm": 0.02}, {"smiles": "N#C/C(=C(/N)Sc1ccc(N)cc1)c1ccccc1C(F)(F)F", "thermal shift delta Tm": -0.02}, {"smiles": "CNC(=O)CN1CCC(Oc2cc3c(Nc4cccc(Cl)c4F)ncnc3cc2OC)CC1", "note": "[Sapitinib (AZD8931)]", "thermal shift delta Tm": 0.43}, {"smiles": "CCS(=O)(=O)N1CCN(c2ccc(Nc3ncc(C(N)=O)c(NC4CC4)n3)cc2)CC1", "thermal shift delta Tm": 4.63}, {"smiles": "O=C1NC(=O)C(=Cc2ccc(-c3ccc(F)cc3)o2)S1", "note": "(stereo in doubt)", "thermal shift delta Tm": 0.11}, {"smiles": "C[C@@H](N)c1ccc(C(=O)Nc2ccnc3[nH]ccc23)cc1", "thermal shift delta Tm": 0.74}]}, {"test_system": "LOC_OS01G48390-cb002", "test": "thermal shift delta Tm vs DMSO control; higher = stronger stabilization (binding)", "settings": "12.5 µM; protein concentration 2 µM", "in_short": "as §1", "units": {"thermal shift delta Tm": "°C"}, "values": [{"smiles": "CCn1c(=O)c(-c2ccc(-c3cncs3)cc2Cl)cc2cnc(Nc3ccc(N4CCN(C)CC4)cc3)nc21", "thermal shift delta Tm": -0.5}, {"smiles": "Cc1ccc(CNc2ncnc3ccc(-c4ccc(CO)o4)cc23)o1", "thermal shift delta Tm": 0.79}, {"smiles": "COc1ccc(C(=O)Nc2sc3c(c2C(N)=O)CCCC3)cc1OC", "thermal shift delta Tm": 0.85}, {"smiles": "COc1cc2c(Oc3ccc4[nH]c(C)cc4c3F)ncnc2cc1OCCCN1CCCC1", "note": "[Cediranib (AZD2171)]", "thermal shift delta Tm": 0.63}, {"smiles": "CNC(=O)c1cccc(-c2ccc3c(N4CCOC[C@@H]4C)nc(N4CCOC[C@@H]4C)nc3n2)c1", "note": "[Vistusertib (AZD2014)]", "thermal shift delta Tm": 0.24}, {"smiles": "Cc1ccc(C(=O)Nc2ccc(CN3CCN(C)CC3)c(C(F)(F)F)c2)cc1C#Cc1cnc2[nH]ncc2c1", "note": "[GZD824 Dimesylate]", "thermal shift delta Tm": 2.71}, {"smiles": "Cc1ccccc1-n1c(Cn2nc(-c3cccc(O)c3)c3c(N)ncnc32)nc2cccc(C)c2c1=O", "thermal shift delta Tm": 0.39}, {"smiles": "Cc1nc(Nc2cnn(C3CCNCC3)c2)nc2c1N(C)C(=O)c1cc3ccccc3cc1N2C", "thermal shift delta Tm": 0.62}, {"smiles": "O=C1NCCc2[nH]c(-c3ccncc3)cc21", "thermal shift delta Tm": 0.48}, {"smiles": "Cc1nc2c(-c3cnc(N)nc3)nc(N3CCOCC3)nc2n1C(C)C", "thermal shift delta Tm": 0.44}, {"smiles": "O=C(Nc1nc2cccc(-c3ccc(CN4CCS(=O)(=O)CC4)cc3)n2n1)C1CC1", "note": "[Filgotinib (GLPG0634)]", "thermal shift delta Tm": 0.26}, {"smiles": "Fc1ccc2[nH]ccc2c1-c1nc(N2CCOCC2)c2sc(CN3CCN(CC4CC4)CC3)cc2n1", "thermal shift delta Tm": 0.62}, {"smiles": "CCOC(=O)c1cnc2ccc(-c3cncc(NS(=O)(=O)c4ccccc4)c3)cn12", "thermal shift delta Tm": 0.35}, {"smiles": "CCOc1cn(-c2ccc(F)cc2C)nc1C(=O)Nc1ccc(Oc2ccnc3cc(OC)c(OC)cc23)c(F)c1", "thermal shift delta Tm": 0.48}, {"smiles": "COc1ncc(-c2ccc3nccc(-c4ccnnc4)c3c2)cc1NS(=O)(=O)c1ccc(F)cc1F", "thermal shift delta Tm": 0.45}, {"smiles": "C=CC(=O)Nc1ccc(CN2C(=O)N(c3cc(OC)cc(OC)c3)Cc3cnc(Nc4ccc(N5CCN(C)CC5)cc4)nc32)cc1", "thermal shift delta Tm": 4.57}, {"smiles": "COc1ccc(S(=O)(=O)N(C(C)=O)c2ccccc2/C=C/c2cc[n+]([O-])cc2)cc1", "thermal shift delta Tm": 0.12}, {"smiles": "CNC(=O)c1ccccc1Nc1nc(Nc2ccc(N3CCOCC3)cc2OC)ncc1Cl", "thermal shift delta Tm": 0.8}, {"smiles": "O=C(O)c1ccc2c(c1)nc(Nc1cccc(Cl)c1)c1ccncc12", "note": "[Silmitasertib (CX-4945)]", "thermal shift delta Tm": 0.06}, {"smiles": "N#Cc1ccc2[nH]c(O)c(-c3ccc(CN4CCOCC4)cn3)c2c1", "thermal shift delta Tm": 1.33}, {"smiles": "CN1CCC(COc2cnc(-c3cccc(Cn4nc(-c5cccc(C#N)c5)ccc4=O)c3)nc2)CC1", "thermal shift delta Tm": 0.2}, {"smiles": "C[C@@H]1CN(CC(=O)Nc2ccc3c(c2)Cc2cccc(-c4cc(=O)cc(N5CCOCC5)o4)c2S3)C[C@H](C)O1", "thermal shift delta Tm": 0.3}, {"smiles": "COc1cc(N2CCN(C)CC2)ccc1Nc1nccc(-c2cn(C)c3cnccc23)n1", "thermal shift delta Tm": 1.57}, {"smiles": "COc1ccc(S(=O)(=O)N(CCO)c2ccccc2CN(C)C/C=C/c2ccc(Cl)cc2)cc1", "note": "[KN-93 Phosphate]", "thermal shift delta Tm": 0.66}, {"smiles": "COc1cc2ncnc(Nc3cccc(Cl)c3)c2cc1OC", "note": "[AG-1478 (Tyrphostin AG-1478)]", "thermal shift delta Tm": 2.73}, {"smiles": "C=C[C@@](C)(/C=C/c1ccc(O)cc1)CCC=C(C)C", "note": "[Bakuchiol]", "thermal shift delta Tm": 0.85}, {"smiles": "Cc1nc2ccc(-n3ncc(C(=O)c4cc5ccccc5[nH]4)c3N)cc2[nH]1", "thermal shift delta Tm": 1.08}, {"smiles": "CC(C)NC(=O)C1CCC(n2c(NC(=O)c3ccc(F)cc3)nc3ccc(CN4CCC(C(C)(C)O)CC4)cc32)CC1", "note": "(centres undefined) [Belizatinib (TSR-011)]", "thermal shift delta Tm": 2.61}, {"smiles": "CN(C[C@@H]1COCCO1)S(=O)(=O)Nc1ccc2ccc3ncc(-c4cnn(C)c4)cc3c(=O)c2c1", "thermal shift delta Tm": 0.37}, {"smiles": "Cn1cc(/C=C2\\C(=O)Nc3cccnc32)c2ccccc21", "thermal shift delta Tm": 1.92}, {"smiles": "COc1cc(OC)c(C=C2C(=O)Nc3ccccc32)c(OC)c1", "thermal shift delta Tm": 0.22}, {"smiles": "COc1ccc(/C=C/C(=O)C2(C(=O)/C=C/c3ccc(OC)c(OC)c3)CCCCC2)cc1OC", "thermal shift delta Tm": 0.51}, {"smiles": "N#C/C(=C(/N)Sc1ccc(N)cc1)c1ccccc1C(F)(F)F", "thermal shift delta Tm": 0.18}, {"smiles": "CNC(=O)CN1CCC(Oc2cc3c(Nc4cccc(Cl)c4F)ncnc3cc2OC)CC1", "note": "[Sapitinib (AZD8931)]", "thermal shift delta Tm": 0.44}, {"smiles": "CCS(=O)(=O)N1CCN(c2ccc(Nc3ncc(C(N)=O)c(NC4CC4)n3)cc2)CC1", "thermal shift delta Tm": 1.17}, {"smiles": "O=C1NC(=O)C(=Cc2ccc(-c3ccc(F)cc3)o2)S1", "note": "(stereo in doubt)", "thermal shift delta Tm": 0.58}, {"smiles": "C[C@@H](N)c1ccc(C(=O)Nc2ccnc3[nH]ccc23)cc1", "thermal shift delta Tm": 0.45}]}]}
